Experimental data reported in PubChem BioAssay AID1159580 (chemical genetic matrix, 2015).
In all, about 5,500 compounds went through this assay and about 2,000 (36%) were called active. About 18% were inconclusive and are not listed. Rule as the data show it: active = normalized growth mostly below about 0.91 (no sharp cut-off); inconclusive = no clear call, values can overlap the other calls; inactive = mostly above about 0.92. Some of the results follow.

Experiment: chemical genetic growth profiling, strain panel (AID 1159580);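 also: tested at 20 µM; growth read once vehicle control cultures reached saturation at 30 °C; 1 = growth at the plate median or of vehicle wells; lower values mean less growth of the strain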
Conditions: S. cerevisiae deletion strains, growth OD

Measured: normalized growth

O=C(O)COc1ccc(Cl)cc1Cl
inactive: locus YAL013W, strain DEP1, stronger effect = lower value 1.01 | locus YAL021C, strain ccr4, stronger effect = lower value 0.997 | locus YAL026C, strain drs2, stronger effect = lower value 1.01 | locus YAL030W, strain snc1, stronger effect = lower value 0.988 | locus YBL061C, strain skt5, stronger effect = lower value 0.997 | locus YBR009C, strain hhf1, stronger effect = lower value 0.992 | locus YBR021W, strain FUR4, stronger effect = lower value 1 | locus YBR023C, strain chs3, stronger effect = lower value 0.992 | locus YBR171W, strain sec66, stronger effect = lower value 1 | locus YBR229C, strain ROT2, stronger effect = lower value 0.999 | locus YBR231C, strain swc5, stronger effect = lower value 0.989 | locus YBR279W, strain paf1, stronger effect = lower value 0.992 | locus YCL011C, strain gbp2, stronger effect = lower value 1 | locus YCL016C, strain dcc1, stronger effect = lower value 0.994 | locus YCL029C, strain bik1, stronger effect = lower value 1.03 | locus YCL061C, strain MRC1, stronger effect = lower value 0.995 | locus YCL069W, strain vba3, stronger effect = lower value 1 | locus YCR088W, strain abp1, stronger effect = lower value 1 | locus YDL005C, strain med2, stronger effect = lower value 0.992 | locus YDL035C, strain GPR1, stronger effect = lower value 1.03 | locus YDL040C, strain nat1, stronger effect = lower value 0.996 | locus YDL074C, strain BRE1, stronger effect = lower value 1.05 | locus YDL101C, strain DUN1, stronger effect = lower value 0.999 | locus YDL134C, strain PPH21, stronger effect = lower value 1.02 | locus YDL185W, strain tfp1, stronger effect = lower value 1.02 | locus YDL192W, strain arf1, stronger effect = lower value 1.02 | locus YDR001C, strain nth1, stronger effect = lower value 1 | locus YDR069C, strain doa4, stronger effect = lower value 0.986 | locus YDR101C, strain arx1, stronger effect = lower value 1.02 | locus YDR137W, strain rgp1, stronger effect = lower value 1.01 | locus YDR150W, strain NUM1, stronger effect = lower value 1.01 | locus YDR159W, strain sac3, stronger effect = lower value 0.982 | locus YDR162C, strain NBP2, stronger effect = lower value 1.01 | locus YDR195W, strain ref2 0.968 | locus YDR297W, strain sur2, stronger effect = lower value 1.01 | locus YDR318W, strain mcm21, stronger effect = lower value 1.03 | locus YDR334W, strain swr1, stronger effect = lower value 1 | locus YDR335W, strain msn5, stronger effect = lower value 0.998 | locus YDR388W, stronger effect = lower value 1.02 | locus YDR392W, strain spt3, stronger effect = lower value 1 | locus YDR502C, strain sam2, stronger effect = lower value 1.02 | locus YEL003W, strain gim4, stronger effect = lower value 0.995 | locus YEL037C, strain rad23, stronger effect = lower value 1.01 | locus YEL061C, strain CIN8 (second series), stronger effect = lower value 0.989 | locus YEL061C, strain CIN8, stronger effect = lower value 1 | locus YER015W, strain faa2, stronger effect = lower value 0.997 | locus YER016W, strain bim1, stronger effect = lower value 1 | locus YER110C, stronger effect = lower value 1.02 | locus YER111C, strain swi4, stronger effect = lower value 0.977 | locus YER155C, strain BEM2 (second series), stronger effect = lower value 1.01 | locus YER155C, strain BEM2, stronger effect = lower value 1.01 | locus YER167W, strain BCK2, stronger effect = lower value 1.02 | locus YFR010W, strain ubp6, stronger effect = lower value 0.998 | locus YGL078C, strain dbp3, stronger effect = lower value 1.02 | locus YGL086W, strain mad1, stronger effect = lower value 1.01 | locus YGL167C, strain pmr1, stronger effect = lower value 1 | locus YGL173C, strain kem1, stronger effect = lower value 0.984 | locus YGL227W, strain vid30, stronger effect = lower value 0.987 | locus YGL240W, strain doc1, stronger effect = lower value 0.982 | locus YGL248W, strain PDE1, stronger effect = lower value 1.03 | locus YGL253W, strain hxk2, stronger effect = lower value 0.995 | locus YGR078C, strain PAC10, stronger effect = lower value 1.02 | locus YGR135W, strain pre9, stronger effect = lower value 1.02 | locus YGR229C, strain SMI1, stronger effect = lower value 1.04 | locus YGR252W, strain gcn5, stronger effect = lower value 1.03 | locus YHR013C, strain ard1, stronger effect = lower value 0.995 | locus YHR027C, strain rpn1, stronger effect = lower value 0.994 | locus YHR030C, strain SLT2, stronger effect = lower value 0.999 | locus YHR079C, strain IRE1 (second series), stronger effect = lower value 1.03 | locus YHR094C, strain hxt1, stronger effect = lower value 1.01 | locus YHR129C, strain ARP1, stronger effect = lower value 1 | locus YHR142W, strain chs7, stronger effect = lower value 1.01 | locus YHR200W, strain rpn10, stronger effect = lower value 1.01 | locus YIL066C, strain RNR3, stronger effect = lower value 1.02 | locus YIL073C, strain SPO22, stronger effect = lower value 1.1 | locus YIL125W, strain kgd1, stronger effect = lower value 1.03 | locus YIR030C, strain dcg1, stronger effect = lower value 1.02 | locus YJL092W, strain hpr5, stronger effect = lower value 0.987 | locus YJL095W, strain BCK1 (second series), stronger effect = lower value 0.987 | locus YJL095W, strain BCK1, stronger effect = lower value 1.02 | locus YJL115W, strain asf1, stronger effect = lower value 1 | locus YJL129C, strain trk1, stronger effect = lower value 1.02 | locus YJL134W, strain LCB3, stronger effect = lower value 1 | locus YJL154C, strain vps35, stronger effect = lower value 1 | locus YJL164C, strain tpk1, stronger effect = lower value 1 | locus YJL166W, strain qcr8, stronger effect = lower value 0.992 | locus YJL168C, strain set2, stronger effect = lower value 1.02 | locus YJL187C, strain SWE1 (second series), stronger effect = lower value 1.01 | locus YJL187C, strain SWE1, stronger effect = lower value 1
